The record followed here is PubChem BioAssay (NCATS).

“And” between values parts separate entries of the source, which are not always exact repeats. Equal entries are not always repeated. Records with an inconclusive call do not appear. Unmarked numbers belong to inactive results. The source made the active and inactive calls. Calls come from the whole dose curve; as a rule, active = well fitted cell-killing curve with a large enough effect; inconclusive = small, poorly fitted or top-dose-only effect, or effect the other way; inactive = no such curve, though single readings can be large or run the other way.
Potency is the fitted concentration of half-maximal effect.

This test can be described thus: Viability qHTS for spleen associated tyrosine kinase inhibitor (SYKi) drug resistant MV4-11 cells (AID 1963824). Note: nearly all actives have a fitted effect of over 35% in size. The conditions noted are these: SYKi-resistant MV4-11 viability, CellTiter-Glo, 72 h; series mostly up to 45 µM; viability, % of control: at the top concentration. A digest of the protocol:
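SYK inhibitor-resistant MV4-11 AML cells, 500 per well, added to predispensed compounds and incubated 72 hr at 37 C, 5% CO2. Viability measured by CellTiter-Glo luminescence after 10 min at room temperature.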
In the case of `Nc1nc(=S)c2[nH]cnc2[nH]1`, the Potency is 1.05 µM (active). Turning to `NCCCC(O)(P(=O)(O)O)P(=O)(O)O`, the “viability, % of control” value was 65.3%. Turning to `COc1cc2nc(N3CCN(C(=O)c4ccco4)CC3)nc(N)c2cc1OC`, the Potency is 11.6 µM (active). On the same count and under the same terms, with `CN(C)c1ccc(-c2nc3ncc(Cl)c(N4CCN(CC(=O)Nc5nccs5)CC4)c3[nH]2)cc1` the figure was 0.645 µM (active). For `Cn1cc(C2=C(c3c4n(c5ccccc35)CCC(CN)C4)C(=O)NC2=O)c2ccccc21` (configuration not stated), the Potency was 2.7 µM (active). As for `CNC(=O)c1c(-c2ccc(F)cc2)oc2cc(N(CCO)S(C)(=O)=O)c(C3CC3)cc12`, the “viability, % of control” value was 80.1%. Regarding `S=C(NCc1ccc2c(c1)OCO2)N1CCN(c2ncnc3c2oc2ccccc23)CC1`, the Potency is 1.86 µM (active). Consider `CC(C)(C)NC(=O)Nc1cccc(Nc2ncc(F)c(NC(C)(C)CO)n2)c1`, for which the Potency is 2.31 µM (active).

In the case of `CNC(=O)c1cc(Oc2ccc(NC(=O)Nc3ccc(Cl)c(C(F)(F)F)c3)c(F)c2)ccn1`, the Potency is 291 nM (active) and 590 nM (active). Same read-out and setting: with `CCC(C(=O)O)C1CCC(C)C(C(C)C(O)C(C)C(=O)C(CC)C2OC3(C=CC(O)[C@@]4(CC[C@](C)(C5CC[C@@](O)(CC)C(C)O5)O4)O3)C(C)CC2C)O1` (some centres not stated) the figure was 0.417 µM (active); with `CC1(C)CCC(CN2CCN(c3ccc(C(=O)NS(=O)(=O)c4ccc(NCC5CCOCC5)c([N+](=O)[O-])c4)c(Oc4cnc5[nH]ccc5c4)c3)CC2)=C(c2ccc(Cl)cc2)C1`, 10 nM (active) and 41.7 nM (active). Still for that read-out and setting: with `NC1(c2ccc(-c3nc4ccn5c(=O)[nH]nc5c4cc3-c3ccccc3)cc2)CCC1` the figure was 11.9 µM (active) and 8.2 µM (active) and 5.9 µM (active); with `Cc1cccc(Nc2nc(N[C@@H]3CCCC[C@H]3N)ncc2C(N)=O)c1`, 2.63 µM (active). On to `CNC(=O)c1cc(Oc2ccc(NC(=O)Nc3ccc(Cl)c(C(F)(F)F)c3)cc2)ccn1`, for which the Potency is 23.5 nM (active) and 59.6 nM (active) and 13 nM (active). Consider `N#CCNC(=O)c1ccc(-c2ccnc(Nc3ccc(N4CCOCC4)cc3)n2)cc1`, for which the Potency was 580 nM (active) and 934 nM (active). For `CN1CCN(c2cc(C(=O)Nc3ccc4c(c3)-c3c(c(C(N)=O)nn3-c3ccc(F)cc3)CC4)c(Cl)cn2)CC1`, the Potency is 2.59 µM (active).

As for `O=C(CN1C(=O)C2(CCCC2)NC[C@H]1c1cc(F)cc(F)c1)Nc1ccc2c(c1)C[C@@]1(C2)C(=O)Nc2ncccc21`, the Potency was 18.6 µM (active). Still for that read-out and setting: with `Cc1ccc2nc(NCCN)c3ncc(C)n3c2c1` the figure was 4.61 µM (active) and 2.63 µM (active). On to `O=C(O)C1=CC(O)C(O)[C@H](O)C1` (some centres not stated), for which the “viability, % of control” value was 94.2%. As to `CC1CCC(C(=O)N(c2cc(C#CC(C)(C)C)sc2C(=O)O)C2CCC(O)CC2)CC1` (configuration not stated), the Potency was 11.8 µM (active) and 14.6 µM (active).

For `CC(C)c1cc(C(=O)N2Cc3ccc(CN4CCN(C)CC4)cc3C2)c(O)cc1O`, the Potency was 41.1 nM (active) and 52.5 nM (active). On the same count and under the same terms, with `Cc1cccc2c1CC[C@H](CN1CCC(c3c(Cl)cccc3Cl)CC1)C[C@@H]2O` the figure was 2.59 µM (active); with `Cn1c(Nc2ccc(C(F)(F)F)cc2)nc2cc(Oc3ccnc(-c4ncc(C(F)(F)F)[nH]4)c3)ccc21`, 1.3 µM (active); with `COc1cc(OC2CCN(C)CC2)ccc1Nc1ncc2c(n1)n(C1CCCC1)c(=O)n2C`, 2.95 µM (active).

In the case of `c1nc2nc(Nc3ccc(N4CCOCC4)cc3)nc(NC3CCCCC3)c2[nH]1`, the Potency was 317 nM (active) and 366 nM (active). As for `COc1cc2c(N3CCN(C(=O)Nc4ccc(OC(C)C)cc4)CC3)ncnc2cc1OCCCN1CCCCC1`, the Potency is 366 nM (active) and 662 nM (active). The same measure, in the same setting: with `CS(=O)(=O)c1cccc(CNc2nc(Nc3ccc4c(c3)CCC(=O)N4)ncc2C(F)(F)F)c1` the figure was 0.164 µM (active); with `C[C@@H](N)c1ccc(C(=O)Nc2ccnc3[nH]ccc23)cc1`, 10.3 µM (active).

Consider `C1CCC(C(CC2CCCCN2)C2CCCCC2)CC1` (configuration not stated), for which the Potency was 2.95 µM (active). Consider `O=C(Nc1nnc(-c2ccco2)o1)c1cc(-c2ccccc2)nc2ccccc12`, for which the Potency was 13.2 µM (active). Turning to `COc1ccc(-c2cc3c(C)nc(N)nc3n(C3CCC(OCCO)CC3)c2=O)cn1` (configuration not stated), the Potency is 206 nM (active) and 417 nM (active). The same measure, in the same setting: with `Nc1nc(Nc2ccc(S(N)(=O)=O)cc2)nn1C(=O)c1c(F)cccc1F` the figure was 1.03 µM (active) and 1.48 µM (active).
